Bioassay records from PubChem.
E coli growth-1: bacterial growth inhibition, counter-screen for AddAB inhibitors; E. coli V3065 growth, OD600 absorbance, 18 h; inhibition, % at 11.9 µM; 330,000 compounds, 0.27% hits;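 active = inhibition above the campaign's mean inhibition across all tested compounds plus 3 SD, cut at about 9.9% in these data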;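 also: uninfected addAB+ strain grown without phage in ampicillin broth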
AddAB inh: less growth of phage-infected E. coli with AddAB; E. coli expressing H. pylori AddAB, absorbance growth; inhibition, % at 11.9 µM; 330,000 compounds, 0.29% hits; AID 435030; in the data active = inhibition above about 12%
Tat transport: E. coli Tat transport inhibition; E. coli MC4100 TorA-mCherry Tat export, fluorescence; inhibition, % at 10 µM; 340,000 compounds, 0.036% hits;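 active = mean replicate inhibition at least 50% and at least half of replicates individually reaching 50%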;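 also: exported cargo escapes ClpAP degradation while cytoplasmic cargo is degraded and loses fluorescence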
E coli growth-2: inhibitors of Escherichia coli growth. 330,000 compounds, 0.21% hits. OD600, 23 h; hits give low values. AID 1053175. OD600 absorbance (test concentration not listed);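 active = OD600 absorbance below the run mean of sample wells minus 3.6 SD, in any replicate, cut at about 0.56 in these data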
phage Ecoli inh: E. coli growth loss with phage present. growth absorbance. inhibition, % at 11.9 µM. 360,000 compounds, 0.26% hits; in the data active = inhibition above about 11%
RecBCD conf: growth loss of phage-infected V66 E. coli, RecBCD confirmation screen. shares compounds with phage Ecoli inh. E. coli V66 + T4 2- phage, growth OD. inhibition, % at 11.9 µM. 890 compounds, 45% hits;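 active = mean inhibition over triplicates exceeding the hit threshold derived in the original primary screen, cut at about 11% in these data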
Ecoli viability: inhibits E. coli viability, flagging RecBCD hits as nonselective; absorbance (OD) growth; shares compounds with phage Ecoli inh; inhibition, % at 11.9 µM; 890 compounds, 29% hits; in the data active = inhibition above about 20%;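 also: E. coli strain V66 grown with compound alone and no phage infection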
AddAB counter: growth loss of phage-infected AddAB E. coli, RecBCD counter-screen; E. coli expressing H. pylori AddAB + T4 phage, OD growth; gene 2 mutant T4, recBCD-deleted host; AID 651984; inhibition, % at 11.9 µM; 890 compounds, 45% hits; shares compounds with phage Ecoli inh;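 active = mean inhibition above the solvent-only control wells' mean plus 3 SD, cut at about 22% in these data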;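 also: higher means less bacterial growth from phage killing when AddAB is blocked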
A number is an active result; i = inactive; nt = no result shown. In the library only some 0.51% were active in any assay of this set; here they are far more common.

SMILES	E coli growth-1	AddAB inh	Tat transport	E coli growth-2	phage Ecoli inh	RecBCD conf	Ecoli viability	AddAB counter
O=[N+]([O-])c1ccc(O)c2ncccc12	67	64	i	0.066	62	79	74	69
CCNC(=S)NNC(=S)NCc1ccccc1	i	i	i	i	11	i	i	i
Nc1nc(N)c2cc([N+](=O)[O-])ccc2n1	nt	nt	i	i	i	nt	nt	nt
Cn1cccc1C=NNC(=O)c1ccncc1	nt	nt	nt	i	nt	nt	nt	nt
CN(C)c1ccc(C=NNC(=O)c2nnn(-c3nonc3N)c2CN(C)c2ccccc2)cc1	nt	nt	nt	i	nt	nt	nt	nt
COc1cc(NC(=O)CC(C)=NNC(=O)C(=O)NC2CCCCC2)c(OC)cc1Cl	nt	nt	nt	i	nt	nt	nt	nt
Cc1ccc(NC(=O)Nc2ccc(F)cc2)cc1Cl	i	i	i	i	12	i	i	i
CCc1ccc(NC(=O)CCC(=O)N2CCSc3ccccc32)cc1	i	i	i	i	13.6	i	i	i
O=C1Nc2ccc(Br)cc2C1(O)c1ccccc1 (stereo not given)	i	i	i	i	i	nt	nt	nt
O=C(N/N=C/c1cc(Cl)ccc1O)C(=O)Nc1ccccc1OC(F)(F)C(F)F	11.8	i	i	nt	16.2	i	i	i
CO[C@@]1(NC(=O)Cc2cccs2)C(=O)N2C(C(=O)O)=C(COC(N)=O)CS[C@@H]21	i	i	i	nt	27	94	104	101
CCOC(=O)c1c(C)[nH]c(C(=O)N/N=C\c2ccccc2O)c1C	i	i	i	nt	17	i	i	i
CCOC=Nc1c(C#N)c2c(c(=S)n1C)COC(C)(C)C2	nt	nt	nt	i	nt	nt	nt	nt
NC(=S)NN=Cc1nccc2c(C(F)(F)C(F)(F)C(F)(F)F)cccc12	nt	nt	nt	nt	15	i	i	i
Nn1c(SCc2cccc(Br)c2)nnc1-c1ccncc1	i	i	i	i	100	i	i	i
COc1cccc(C2c3c(oc4ccccc4c3=O)C(=O)N2CCCN2CCOCC2)c1 (stereo not given)	i	i	i	i	15	i	i	i
Cc1ccc(C(=O)NC2CCCCN(C)C2=O)cc1 (stereo not given)	nt	nt	nt	nt	i	nt	nt	nt
Cc1ccc(-c2nc(CS(=O)CC(=O)NCc3ccccc3)c(C)o2)cc1 (stereo not given)	i	i	i	i	29	i	i	i
Nc1cccc([N+](=O)[O-])c1	i	i	i	i	i	nt	nt	nt
CCOc1cc(C=NNC(=O)c2c(C)nc3ccccn23)ccc1O	nt	nt	nt	i	nt	nt	nt	nt
CC(C)N=C(N)N=C(N)Nc1ccc(Cl)cc1	i	i	i	i	i	nt	nt	nt
CC(C)OCC(O)CCc1n[nH]c(=S)n1-c1ccccc1 (stereo not given)	i	i	i	i	i	nt	nt	nt
CCN1CCN(C(=O)C2=CC(c3ccc(C)cc3)=NS(=O)(=O)N2C)CC1	i	i	i	i	12	i	i	i
CCOC(=O)CCC(=O)O[C@H]1[C@H](O[C@@H]2[C@@H](C)[C@H](O[C@H]3C[C@@](C)(OC)[C@@H](O)[C@H](C)O3)[C@@H](C)C(=O)O[C@H](CC)[C@@](C)(O)[C@H](O)[C@@H](C)C(=O)[C@H](C)C[C@@]2(C)O)O[C@H](C)C[C@@H]1N(C)C	22	25	i	nt	26	14	i	i
COc1ccccc1NC(=S)NN=C(C)c1ccccn1	nt	nt	i	nt	17	14	i	i
SMILES	E coli growth-1	AddAB inh	Tat transport	E coli growth-2	phage Ecoli inh	RecBCD conf	Ecoli viability	AddAB counter
Cc1ccc2nc(-c3ccncc3)c(Nc3ccccc3)n2c1	i	i	i	i	i	nt	nt	nt
O=Cc1cccnc1SCc1ccccc1	i	i	i	i	99	i	i	i
N#Cc1ccc(C=NNC(=S)Nc2ccc(S(=O)(=O)N3CCOCC3)cc2)cc1	nt	nt	nt	i	nt	nt	nt	nt
NC(=S)n1[nH]c(-c2ccc([N+](=O)[O-])cc2)c(N=Nc2cccc(Cl)c2)c1=O	nt	nt	i	i	i	nt	nt	nt
CN1CCN(C(c2ccccc2)c2ccccc2)CC1	i	i	i	i	i	nt	nt	nt
O=C(Nc1ccccc1)Nc1ccc(Br)c(Cl)c1	i	i	i	i	12.0	i	i	i
O=C(NNS(=O)(=O)c1ccc(F)cc1)c1cc(Cl)ccc1O	nt	nt	i	i	15	i	i	i
CC(=O)N(C)Cc1ccc(C(=O)CCl)cc1	i	i	i	i	i	nt	nt	nt
CN(C(=O)c1cc(COc2ccc(F)c(F)c2)on1)C1CCOC1 (stereo not given)	i	i	i	i	11	i	i	i
O=C1c2ccccc2C(=O)c2c(O)c(O)cc(O)c21	15	i	i	i	12	i	i	i
O=C(NNC(=O)c1cc(Cl)ccc1O)c1ccc(NS(=O)(=O)c2cccs2)cc1	i	i	i	i	11	i	i	i
O=C1CC(c2nc3ccccc3[nH]2)CN1c1cccc(C(F)(F)F)c1 (stereo not given)	i	i	i	i	27	i	i	i
CC1(C)CC2C3=CCC4[C@@]5(C)CCC(O)[C@](C)(CO)C5CC[C@@]4(C)[C@]3(C)CC3OC1C(O)[C@]32CO (stereo not given in full)	nt	nt	nt	i	nt	nt	nt	nt
O=C(NNC(=S)NC(=O)c1ccccc1)c1ccc([N+](=O)[O-])cc1	i	i	i	i	i	nt	nt	nt
COc1ccccc1N1CCN(Cc2cc(Br)c(O)c3ncccc23)CC1	12.2	i	i	i	11.6	i	i	i
NC(=O)C1CCCCNc2c(I)cc([N+](=O)[O-])cc2C(=O)NC(CCC(=O)O)C(=O)NC(CO)C(=O)N1 (stereo not given)	nt	nt	nt	i	nt	nt	nt	nt
Cc1cc(-c2ccccc2)n(-c2cc(N/N=C/c3ccccc3O)ncn2)n1	i	i	i	nt	16	i	i	i
CC(C)c1cc(C(=O)NN=Cc2ccoc2)c(O)c(C(C)C)c1	nt	nt	nt	i	nt	nt	nt	nt
CC(=NNC(=S)Nc1cccc(C)c1)c1ccccn1	nt	nt	i	nt	14	16	i	i
c1cc(-c2ccsc2)n2ccnc2c1	nt	nt	nt	nt	11	i	i	i
Cc1cc(N/N=C/c2ccc(N(C)C)cc2)c2ccccc2n1	i	i	i	nt	12	i	i	i
O=C(NCc1ccc2c(c1)CCO2)Nc1cccc(C(F)(F)F)c1	i	i	i	i	11.3	i	i	i
CCC(=O)N1CCN(c2ccc(Cl)cc2NC(=O)c2ccc([N+](=O)[O-])o2)CC1	i	i	i	i	i	nt	nt	nt
COc1cc(C(=O)NCC(=O)NN=C(C)c2cccs2)cc(OC)c1OC	nt	nt	nt	i	nt	nt	nt	nt
O=C(NNC(=O)c1cc2ccccc2cc1O)NC1CCCCC1	nt	nt	i	i	13	i	i	i
SMILES	E coli growth-1	AddAB inh	Tat transport	E coli growth-2	phage Ecoli inh	RecBCD conf	Ecoli viability	AddAB counter
O=[N+]([O-])c1ccc(Cl)c2cccnc12	i	i	i	i	i	nt	nt	nt
NC(=S)NN=Cc1nccc2c(C(F)(F)F)cccc12	nt	nt	nt	nt	16.5	18.5	21.0	21.6
CC(=NNC(N)=O)C1(C)CCCCC1	nt	nt	nt	i	nt	nt	nt	nt
N#C/C(=C\c1ccc(Sc2ccccc2)o1)c1nc2ccccc2[nH]1	i	i	i	i	i	nt	nt	nt
CON=C(C(=O)NC1C(=O)N2C(C(=O)O)=C(CSc3nc(=O)c(=O)[nH]n3C)CSC12)c1csc(N)n1 (stereo not given)	nt	nt	i	nt	102	102	103	103
CC(=NN1CCN(C2c3ccccc3-c3ccccc32)CC1)c1ccco1	nt	nt	nt	i	nt	nt	nt	nt
